Hits are enriched below; roughly 18% of the tested compounds scored in any of these assays.
RORg inh: qHTS for inhibitors of ROR gamma transcriptional activity; Nuclear receptor ROR-gamma (Mus musculus), P51450; Drosophila S2 Gal4-RORgamma UAS-luciferase reporter, 20 h; Potency, µM (doses to about 53.6 µM), inactives show at the top dose activity change, negative = inhibition, hits mostly inhibitors; hit rate 5.4% among 310,000; also: potency is read from the fitted curve at half-maximal effect; nearly all actives have a fitted effect of over 60% in size
Target sequence (P51450 whole entry, looked up, the tested form may be a part): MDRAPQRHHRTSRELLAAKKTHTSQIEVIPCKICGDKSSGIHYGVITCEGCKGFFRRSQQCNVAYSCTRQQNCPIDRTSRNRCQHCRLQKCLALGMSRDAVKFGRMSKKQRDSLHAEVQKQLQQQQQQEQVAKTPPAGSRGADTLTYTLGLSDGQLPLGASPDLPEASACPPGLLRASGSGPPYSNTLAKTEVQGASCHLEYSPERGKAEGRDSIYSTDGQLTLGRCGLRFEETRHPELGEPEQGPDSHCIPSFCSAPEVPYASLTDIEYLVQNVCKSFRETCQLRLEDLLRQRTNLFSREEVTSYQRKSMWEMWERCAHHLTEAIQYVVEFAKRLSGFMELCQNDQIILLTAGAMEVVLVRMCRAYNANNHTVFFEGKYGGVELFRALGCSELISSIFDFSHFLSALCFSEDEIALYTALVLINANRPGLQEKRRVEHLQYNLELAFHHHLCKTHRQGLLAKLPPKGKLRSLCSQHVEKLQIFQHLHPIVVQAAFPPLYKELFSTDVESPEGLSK
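Stable Schneider cell line, Gal4 DNA-binding domain fused to ROR gamma, UAS-luciferase. Cmpd 1 hr RT → CuSO4 700 uM final → 20 hr RT → luciferase reagent 10 min → luminescence.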
IL1B secr inh: qHTS for Inhibitors of Inflammasome Signaling: IL-1-beta AlphaLISA Primary Screen. THP-1 LPS/ATP IL-1B secretion, AlphaLISA, 16 h; active compounds read low. activity change, % at 57.5 µM. hit rate 4.7% among 360,000. AID 743279, 2014; in the data active = activity change below about -50%; inconclusive = mostly about -30% to -49%
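Secreted IL-1B measured by AlphaLISA bead assay after 16 h compound exposure of THP-1 cells; compounds (final up to 57.5 uM) added 1 h before LPS (250 ng/mL) and ATP (1.25 mM) stimulation; lower signal means less secretion.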
LDHA block: qHTS assay for inhibitors of human lactate dehydrogenase; L-lactate dehydrogenase A chain (Homo sapiens), P00338; purified LDHA, NADH/diaphorase-resazurin fluorescence; active compounds read low; activity change, % (values are at about 110 or 230 µM); hit rate 0.15% among 480,000; AID 1347041, 2019; in the data active = activity change below about -30%; inconclusive = mostly about -25% to -30%;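 also: plate controls were DMSO wells for no effect and wells without enzyme for full effect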
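LDH5 2 nM; NADH 0.06 mM, pyruvate 0.2 mM; 200 mM Tris pH 7.4, EDTA, Tween-20; 5 min RT. Detection: diaphorase 0.133 mg/mL + resazurin 37 µM, fluorescence ex540/em590 at 0 and 20 min; normalized to enzyme-free and DMSO wells.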
DT40 TDP1 CPT: qHTS for Inhibitors of human tyrosyl-DNA phosphodiesterase 1 (TDP1): qHTS in cells in presence of CPT. chicken DT40 Tdp1-/-;hTDP1 cells + 20 nM CPT, ATP luminescence, 48 h. Potency, µM (doses to about 46.2 µM), for inactives: at the highest dose activity change, negative = growth inhibition, most hits filed as inhibitors. hit rate 12% among 420,000. AID 686979, 2013; also: potency is read from the fitted curve at half-maximal effect; nearly all actives have a fitted effect of over 55% in size
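Chicken DT40 Tdp1-/- cells complemented with human TDP1, 400 cells/well, exposed to compounds plus 20 nM camptothecin for at least 48 h at 37 C; viability read as ATP content by CellTiter-Glo luminescence.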
VP16 counter: VP16 counterscreen qHTS for inhibitors of ROR gamma transcriptional activity; Drosophila S2 Gal4-VP16 UAS-luciferase, luminescence, 20 h; Potency, µM (top dose mostly 53.6 µM), without a hit: at the top dose activity, negative = inhibition, usual class: inhibitors; hit rate 3.5% among 310,000; AID 2546, 2010;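 also: Gal4-VP16 expression switched on by copper sulfate through the metallothionein promoter; potency is read from the fitted curve at half-maximal effect; nearly all actives have a fitted effect of over 50% in size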
TDP1 cell noCPT: qHTS for Inhibitors of human tyrosyl-DNA phosphodiesterase 1 (TDP1): qHTS in cells in absence of CPT. Potency, µM (doses to about 46.2 µM), without a hit: at the highest dose activity change, negative = growth inhibition, usual class: inhibitors. hit rate 15% among 420,000. DT40 Tdp1-/- hTDP1 cells, no CPT, ATP luminescence, 48 h. AID 686978, 2013; also: potency is read from the fitted curve at half-maximal effect; nearly all actives have a fitted effect of over 55% in size
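No-CPT arm: Tdp1-/-;hTDP1 DT40 cells (400/well) plus compounds, incubated ≥48 hr at 37 °C. Readout CellTiter-Glo luminescence.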
Numbers without * were called inactive; [ ] = another dose, or the depositor's remark. Unless noted, calls follow the shape of the dose curve; as a rule, active = well fitted curve in the direction sought with a large enough effect; inconclusive = small, poorly fitted or top-dose-only effect, or another doubt; inactive = no such curve, though single readings can be large; an effect the other way counts as inactive or inconclusive. Unless noted, % is scaled to controls: 0 for no effect and ±100 for the full control effect.

Screening c1ccc2c(C[C@@H]3CNCCN3CCC34CC5CC(CC(C5)C3)C4)cccc2c1 returned IL1B secr inh 10.2, LDHA block 3.3, DT40 TDP1 CPT 18.4µM* and TDP1 cell noCPT inconclusive.
`CCC(=O)N(C1=C(NC(C)C)C(=O)c2ccccc2C1=O)C(C)C` gave RORg inh 10µM*, IL1B secr inh 59.8, LDHA block 9.0, DT40 TDP1 CPT 20.6µM*, VP16 counter inconclusive and TDP1 cell noCPT 9.2µM*.
Screening COc1ccc(CCNC(=O)CCN2C(=O)[C@@H]3Cc4ccccc4CN3C2=O)cc1OC returned RORg inh -8.9%, IL1B secr inh 10.3, LDHA block -1.7, DT40 TDP1 CPT -8.8%, VP16 counter -0.7% and TDP1 cell noCPT -41.1%.
C/C(=N\Nc1nccnc1Cl)c1ccc(Br)cc1 was read as RORg inh inconclusive, IL1B secr inh -15.6, LDHA block -3.5, DT40 TDP1 CPT inconclusive, VP16 counter inconclusive and TDP1 cell noCPT -9.4%.
`Cc1ccc(Cl)cc1NC(=O)Nc1nnc(N(C)Cc2ccccc2)s1` gave LDHA block -7.6, DT40 TDP1 CPT 20.6µM* and TDP1 cell noCPT 23.1µM*.
`COc1ccc(OC)c2sc(NC(=O)CCS(=O)(=O)c3ccccc3)nc12` gave IL1B secr inh -21.3, LDHA block 1.3, DT40 TDP1 CPT 5.17µM* and TDP1 cell noCPT 4.61µM*.
`C=C(C)COc1ccc2c(=O)c(-c3ccc(OC)c(OC)c3)c(C)oc2c1` gave LDHA block 6.8.
Screening Fc1ccccc1-c1ccc(-c2nn3c(-c4ccco4)nnc3s2)o1 returned LDHA block -3.8.
For O=C(NC(Nc1ncc(S(=O)(=O)c2ccc([N+](=O)[O-])cc2)s1)(C(F)(F)F)C(F)(F)F)c1ccc(Cl)cc1 the results were RORg inh inconclusive, IL1B secr inh -76.2*, LDHA block 2.8, DT40 TDP1 CPT inconclusive, VP16 counter 11.2µM* and TDP1 cell noCPT 14.6µM*.
For COc1ccc(NC(=O)c2oc3ccccc3c2NC(=O)c2cc(=O)c3c(C)cc(C)cc3o2)cc1 the results were LDHA block -0.8, DT40 TDP1 CPT inconclusive and TDP1 cell noCPT 2.91µM*.
`Cc1ccc(S(=O)(=O)Nc2cc3c4c(c2)CCC(=O)N4CCC3)cc1` gave IL1B secr inh 59.7, LDHA block -8.9, DT40 TDP1 CPT inconclusive and TDP1 cell noCPT 20.6µM*.
For COc1cc(/C=N/n2c(-c3ccccc3)n[nH]c2=S)cc(OC)c1OC the results were RORg inh -32.8%, IL1B secr inh 51.0, LDHA block -10.4, DT40 TDP1 CPT 2.3%, VP16 counter -8.9% and TDP1 cell noCPT inconclusive.
`Cc1ccc(-c2nnc(NC(=O)CCS(=O)(=O)c3ccccc3)o2)c(C)c1` gave IL1B secr inh -6.1, LDHA block 3.2, DT40 TDP1 CPT -17.6% and TDP1 cell noCPT -16.1%.
Screening CCOC(=O)c1c(C)oc2c1c(C(c1ccncc1)N1CCOCC1)c(O)c1ccccc12 (configuration not stated) returned RORg inh inconclusive, IL1B secr inh -25.3, LDHA block 21.9, DT40 TDP1 CPT 20.6µM*, VP16 counter 4.1% and TDP1 cell noCPT inconclusive.
Cc1nc(S(=O)(=O)N(C)c2ccccc2)c(C#N)c(C)c1Cl was read as RORg inh -47.5%, IL1B secr inh inconclusive, LDHA block -10.9, DT40 TDP1 CPT 23.1µM*, VP16 counter -24.8% and TDP1 cell noCPT 23.1µM*.
`Cc1ccc2c(CC(=O)N(Cc3ccc(N(C)C)cc3)Cc3ccco3)coc2c1C` gave LDHA block 5.2, DT40 TDP1 CPT 16.4µM* and TDP1 cell noCPT 18.4µM*.
`COc1ccc(C(CNC(=O)c2ccc(Br)o2)N2CCCCCC2)cc1` (configuration not stated) gave LDHA block 5.7.
For CCOc1ccc(-c2[nH]ncc2-c2ccc(OC)c(OC)c2)c(O)c1 the results were RORg inh inconclusive, IL1B secr inh -11.8, LDHA block 5.1, DT40 TDP1 CPT 3.66µM*, VP16 counter inconclusive and TDP1 cell noCPT 3.66µM*.
`Cc1oc(-c2cccs2)nc1C(=O)NCCCCN1CCOCC1` gave LDHA block -21.8.
Cc1ccc(-c2nnc(Nc3ccccc3)c3ccccc23)cc1S(=O)(=O)NC(C)(C)CO was read as LDHA block 23.7.
CCOC(=O)C1CCN(C(=O)CCC(=O)NCCC2=CCCCC2)CC1 was read as LDHA block 4.8.
Screening O=C(N/N=C/c1cc(Br)ccc1OC(=O)c1ccc(Br)cc1)c1ccncc1 returned RORg inh 2.82µM*, IL1B secr inh 112.8, LDHA block 8.2, DT40 TDP1 CPT 4.61µM*, VP16 counter 5.01µM* and TDP1 cell noCPT 6.51µM*.
For CCN(Cc1cccs1)C(=O)NCc1cccc(F)c1 the results were LDHA block -3.9.
Screening CN(C(=O)Cn1cc(C#N)c2ccccc21)C1CCCCC1 returned LDHA block -4.0.
Screening OCc1cn(-c2ccccc2)nc1-c1cc2ccccc2o1 returned RORg inh inconclusive, IL1B secr inh -15.6, LDHA block -0.4, DT40 TDP1 CPT inconclusive, VP16 counter 11.2µM* and TDP1 cell noCPT -3.0%.
For Cc1ccccc1CNC(=O)Cc1n[nH]c(=O)c2ccccc12 the results were LDHA block 2.8.
Clc1ccc(N2CCN(c3ncnc4c3oc3ccccc34)CC2)cc1 was read as RORg inh -13.3%, IL1B secr inh 19.9, LDHA block -9.4, DT40 TDP1 CPT 20.6µM*, VP16 counter -3.2% and TDP1 cell noCPT 14.1µM*.

Screens: PubChem, National Center for Advancing Translational Sciences (NCATS)
